Compound activity deposited in PubChem by National Center for Advancing Translational Sciences (NCATS).
Giardia kill: Giardia lamblia killing | 0.15% of 340,000 active | Giardia lamblia trophozoite viability | AID 540267 | activity change, % at 7.66 µM, hits read low; in the data active = activity change below about -80%; inconclusive = between about -30% and that limit;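 also: parasites exposed to compound for two days anaerobically before the ATP read; % is scaled to controls: 0 for no effect and ±100 for the full control effect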
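Killing of trophozoites was scored by loss of ATP luminescence after a 48 hrs anaerobic exposure to compounds at 37 deg C, using 100 cells per well.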
ATXN viability: cell viability loss in ATXN counter-screen | 0.49% of 400,000 active | Potency, µM (series often up to 56.7 µM), hits mostly cytotoxic | S2 cells (HEK-293 line with an ATXN2-luciferase reporter) viability, CellTiter-Fluor protease fluorescence, 24 h; also: potency is read from the fitted curve at half-maximal effect; nearly all actives have a fitted effect of over 40% in size
TGFb inhibitor: TGF-b pathway inhibition | 1.2% of 410,000 active | Potency, µM (titrated, usually from 46.1 µM), without a hit: top-dose activity, negative = inhibition, usual class: inhibitors | HepG2 CAGA-GFP TGF-b/SMAD3 reporter, GFP fluorescence, 18 h; TGF-beta stimulated, 500 pg/mL final; also: potency is read from the fitted curve at half-maximal effect; % is scaled to controls: 0 for no effect and ±100 for the full control effect; nearly all actives have a fitted effect of over 65% in size
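HEPG2 CAGA-GFP cells (1000/well, DMEM with 1% FBS) were pre-incubated 2 h at 37 degrees C, given compound by pin tool, then stimulated with TGF-beta at 500 pg/mL final for 18 h before per-cell GFP fluorescence imaging.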
HepG2 tox-1: counter-screen for TGF-b inhibitors: cytotoxicity in HepG2 cells. HepG2 CAGA-GFP viability, ATP luminescence, 18 h. Potency, µM (series often up to 46.1 µM), without a hit: at the top dose activity change, negative = cytotoxicity, hits mostly cytotoxic. 0.76% of 410,000 active; also: potency is read from the fitted curve at half-maximal effect
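HepG2 CAGA-GFP cells (1000/well, DMEM with 1% FBS) received compound, then TGF-beta at 500 pg/mL final, and were incubated 18 hours at 37 degrees C. Viability was read by CellTiter-Glo luminescence. Media-only wells were set as complete cell-killing and DMSO as no toxicity.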
uPA surface inh: cell surface uPA generation inhibition; cell surface uPA generation assay, qHTS; Potency, µM (series often up to 38.3 µM), for the others: at the highest dose activity change, negative = inhibition, most hits filed as inhibitors; 0.31% of 330,000 active; active = well fitted inhibition curve with a large enough effect; inconclusive = small, poorly fitted or top-dose-only effect; inactive = no such curve, though single readings can be large or run the other way; tested in mouse RAW 264.7 cells; also: potency is read from the fitted curve at half-maximal effect; % is scaled to controls: 0 for no effect and ±100 for the full control effect; nearly all actives have a fitted effect of over 55% in size
ATXN2 expr inh: reduces ATXN2 reporter expression in HEK-293 cells; HEK-293 ATXN2-luciferase reporter, luminescence, 24 h; Potency, µM (series often up to 57 µM), for inactives: at the highest dose activity change, negative = inhibition, most hits filed as inhibitors; 0.72% of 360,000 active; AID 1745845; also: potency is read from the fitted curve at half-maximal effect; % is scaled to controls: 0 for no effect and ±100 for the full control effect; nearly all actives have a fitted effect of over 55% in size
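qHTS (up to 57 uM final) was run with 24 h compound exposure of reporter cells at 37 °C. Each well was multiplexed: SteadyGlo luminescence measured ATXN2-luciferase expression after a fluorogenic Gly-Phe-AFC viability readout (25 uM final).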
TGFb confirm: TGF-b pathway inhibition, cherry-pick retest | Potency, µM (series often up to 46.1 µM), inactives show at the top dose activity, negative = inhibition, usual class: inhibitors | 63% of 1,600 active | HepG2 CAGA-GFP TGF-b reporter, GFP fluorescence, 18 h; cells stimulated with TGF-beta, 500 pg/mL | shares compounds with TGFb inhibitor | AID 720534; also: potency is read from the fitted curve at half-maximal effect; % is scaled to controls: 0 for no effect and ±100 for the full control effect; nearly all actives have a fitted effect of over 65% in size
HepG2 tox-2: counter-screen for TGF-b inhibitors: cytotoxicity in HepG2 cells | shares compounds with TGFb inhibitor | HepG2 CAGA-GFP viability, ATP luminescence, 18 h; cells stimulated with TGF-beta, 500 pg/mL | Potency, µM (series often up to 46.1 µM), for inactives: at the highest dose activity, negative = cytotoxicity, actives largely listed as inhibitors | 27% of 1,600 active; also: potency is read from the fitted curve at half-maximal effect; % is scaled to controls: 0 for no effect and ±100 for the full control effect; nearly all actives have a fitted effect of over 70% in size
TGFb CCL64 inh: blocks TGF-b signaling in CCL64 reporter cells; CCL64 CAGA-GFP reporter, TGF-b stimulated, GFP fluorescence, 18 h; 41% of 1,600 active; shares compounds with TGFb inhibitor; Potency, µM (highest dose often 46.1 µM), for inactives: top-dose activity, negative = inhibition, hits mostly inhibitors; also: potency is read from the fitted curve at half-maximal effect; nearly all actives have a fitted effect of over 65% in size
TGFb COP inh: validation of TGF-b inhibitors in HepG2 COP promoter reporter; shares compounds with TGFb inhibitor; 3% of 1,600 active; AID 720537; HepG2 COP-GFP TGF-b reporter, GFP fluorescence, 18 h; cells stimulated by added recombinant TGF-beta; Potency, µM (top dose mostly 46.1 µM), inactives show at the highest dose activity, negative = inhibition, actives largely listed as inhibitors; also: potency is read from the fitted curve at half-maximal effect; nearly all actives have a fitted effect of over 70% in size
* = called active by the depositor; i = inactive; ? = inconclusive; / = no result shown; [ ] = dose if it differs, or a comment. An excerpt weighted towards active compounds, which were near 2.6% of everything screened. Unless noted, calls follow the shape of the dose curve; as a rule, active = well fitted curve in the direction sought with a large enough effect; inconclusive = small, poorly fitted or top-dose-only effect, or another doubt; inactive = no such curve, though single readings can be large; an effect the other way counts as inactive or inconclusive.

SMILES	Giardia kill	ATXN viability	TGFb inhibitor	HepG2 tox-1	uPA surface inh	ATXN2 expr inh	TGFb confirm	HepG2 tox-2	TGFb CCL64 inh	TGFb COP inh
CCOC(=O)c1[nH]c2c(c1C)C(=O)CC(c1ccco1)C2 (stereo not drawn)	-13.1	?	?	4.5%	?	-16.9%	7.31µM*	9.5%	2.06µM*	?
CCOC(=O)C1CCCN(C(=O)c2ccc3[nH]c4c(c3c2)CC(C)CC4)C1 (stereo not drawn)	-29.5	i	-8.2%	-5.2%	0.7%	-8.7%	/	/	/	/
NC(c1csc(NC(=O)Nc2ccc(OC(F)(F)F)cc2)n1)C1CCCCC1 (stereo not drawn)	/	?	8.91µM*	7.94µM*	/	?	?	18.4µM*	20.6µM*	?
CCn1cc(CN2CCN(C)C(CCO)C2)c2ccccc21 (stereo not drawn)	8.1	i	3.8%	-5.5%	-1.7%	-16.7%	/	/	/	/
Nc1nc(=O)n([C@@H]2O[C@H](CO)[C@@H](O)[C@@H]2F)cc1I	/	i	/	/	/	-3.9%	/	/	/	/
CCc1cccc(-n2nnc(-c3nc(-c4cccs4)no3)c2N)c1	/	/	-0.6%	-15.3%	/	/	/	/	/	/
NC(Cc1ccc(C(F)(F)F)cc1)c1csc(NC(=O)Nc2ccccc2Cc2ccccc2)n1 (stereo not drawn)	/	/	3.16µM*	6.31µM*	/	?	?	?	14.6µM*	?
CCOc1ccn(-c2ccc(F)cc2)c(=O)c1C(=O)Nc1ccc(Oc2ccnc(N)c2Cl)c(F)c1	/	/	/	/	/	-21.9%	/	/	/	/
Cc1cc(O)c(C=Nc2ccc(N3CCOCC3)cc2)c(C)c1Cl	15.8	i	17.6%	-0.3%	5.6%	3.5%	/	/	/	/
Cc1ccc2c(c1)CN(CCNC(=O)c1cccc(Cn3cccn3)c1)CC(C)O2 (stereo not drawn)	/	i	/	/	/	/	/	/	/	/
Nc1c(I)cc(I)c(C(=O)N(CCC(=O)O)c2ccccc2)c1I	/	i	/	/	/	2.8%	/	/	/	/
CCOC(=O)c1c(C)[nH]c(C(=O)N/N=C/c2ccc(Br)cc2)c1C	-1.1	?	1.41µM*	0.5%	-10.4%	-34.1%	0.92µM*	-9.2%	?	-17.6%
Cc1cc2c(cc3c(SCc4cccc(F)c4)nnc(C)n32)o1	/	/	/	-34.8%	/	/	/	/	/	/
COc1ccc2ccccc2c1/C=N/NC(=O)c1nnn(-c2nonc2N)c1C(C)C	-4.6	i	?	-10.3%	-3.3%	-16.4%	/	/	/	/
CCCCN1/C(=C/c2cccc[n+]2C)Sc2cc(NC(C)=O)ccc21	?	i	-4.3%	-17.2%	-2.3%	/	/	/	/	/
Cc1ccc(SCC(=O)Nc2cc([N+](=O)[O-])ccc2O)cc1	-15.0	i	17.8µM*	-30.7%	1.0%	12.4%[11.3 µM]	4.61µM*	?	?	81.7%
COc1cccc(C2c3cc4c(cc3OC(NNC(N)=O)C2C)OCO4)c1O (stereo not drawn)	-10.9	?	10µM*	2.9%	-10.7%	10.5%	8.2µM*	-18.7%	?	-14.5%
CC(C)C[C@@H](CN1CCCC1CN1C(=S)NC[C@@H]1Cc1ccc(O)cc1)N1C[C@H](Cc2ccccc2)N(CC2CCCCC2)C1=S (stereo partly drawn)	-3.0	?	?	-34.3%	-2.0%	-15.1%	/	/	/	/
COc1ccc(-c2csc(NC(=O)c3ccccc3NS(=O)(=O)c3ccc(C)cc3)n2)cc1	-2.2	i	3.55µM*	-44.1%	-3.5%	?	6.51µM*	9.2µM*	5.17µM*	45.9%
C[C@](Cc1c[nH]c2ccccc12)(NC(=O)OC1C2CC3CC(C2)CC1C3)C(=O)NC[C@H](NC(=O)CCC(=O)O)c1ccccc1 (stereo partly drawn)	/	/	/	/	/	-1.8%	/	/	/	/
CCCCCCOc1ccc(N2C(=O)CC(N(CCc3ccc(S(N)(=O)=O)cc3)C(C)=O)C2=O)cc1 (stereo not drawn)	-3.6	i	?	-6.1%	0.6%	-28.1%	?	-15.6%	0.2%	11.4%
CC1=C(C(=O)N(C(C)C)C(C)C)CC(CC(=O)NCCc2ccccn2)C(=O)N1Cc1ccc(C(C)(C)C)cc1 (stereo not drawn)	/	?	8.91µM*	-67.5%	/	-20.2%	-20.8%	-12.8%	?	10.8%
Cc1[nH]n(-c2ccccc2)c(=O)c1C=Nc1cnc2ccccc2c1	-12.4	i	-22.5%	-46.2%	-0.3%	8.5%	/	/	/	/
FC(F)(F)c1cccc(-c2nc3nc(Cl)c(Cl)nc3[nH]2)c1	-12.6	i	2.24µM*	-33.0%	?	/	6.51µM*	6.51µM*	5.17µM*	63.9%
O=C(/C=C/c1cccc([N+](=O)[O-])c1)c1cccs1	-23.0	?	8.91µM*	-37.3%	-11.7%	?	11.6µM*	18.4µM*	5.8µM*	23.3%
COc1cc(OC)cc(C(=O)N[C@H](C(=O)OCc2cc(=O)oc3cc(C)ccc23)C(C)C)c1	12.1	?	?	-0.5%	-8.2%	-6.0%	?	-4.9%	-12.3%	11.8%
CC(C(=O)N1CCc2ccccc21)N1CCN(c2cccc(C(F)(F)F)c2)CC1 (stereo not drawn)	-3.8	i	7.08µM*	-39.4%	4.5%	-17.1%	?	3.3%	?	-9.4%
O=C(NN1CCOCC1)c1cc(-c2cccs2)nc2ccccc12	-11.2	?	-5.5%	-12.8%	-0.3%	4.3%	/	/	/	/
O=C(O)c1ccccc1NC(c1ccccc1)c1ccc2cccnc2c1O (stereo not drawn)	-7.3	?	8.91µM*	-19.6%	-8.5%	?	6.51µM*	?	14.6µM*	-23.6%
